Compound activity as filed in PubChem BioAssay.
An excerpt weighted towards active compounds, which were near 4% of everything screened.
D1 PAM = human D1 dopamine receptor positive modulation. HEK293 TREx D1 cells, calcium flux, dopamine EC20 potentiation. P21728. actives 0.036% (n = 360,000). potentiation, % at 10 µM; in the data active = potentiation above about 30%; note: 0% is about no effect
Target sequence (P21728 whole entry, looked up): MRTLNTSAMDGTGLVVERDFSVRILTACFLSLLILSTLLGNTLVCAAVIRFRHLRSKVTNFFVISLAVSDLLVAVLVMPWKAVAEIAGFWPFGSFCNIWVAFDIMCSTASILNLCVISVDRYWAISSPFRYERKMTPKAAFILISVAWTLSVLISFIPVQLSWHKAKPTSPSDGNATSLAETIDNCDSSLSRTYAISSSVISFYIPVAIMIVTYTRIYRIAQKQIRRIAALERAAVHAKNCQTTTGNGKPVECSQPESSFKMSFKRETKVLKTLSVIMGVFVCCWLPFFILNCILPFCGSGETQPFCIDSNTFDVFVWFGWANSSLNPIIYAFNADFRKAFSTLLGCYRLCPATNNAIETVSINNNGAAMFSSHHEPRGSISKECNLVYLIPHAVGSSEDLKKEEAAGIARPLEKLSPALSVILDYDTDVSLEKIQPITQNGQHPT
GRP78 ERSR act = inducers of ER stress response in human glioma cells. U87-MG GRP78 promoter luciferase reporter, 16 h. Potency, µM, inactives show at the top dose activation, hits mostly activators. actives 0.02% (n = 420,000). AID 602332; active = well fitted activation curve with a large enough effect; note: potency is the fitted concentration of half-maximal effect; series mostly up to about 76 µM; % of control where 0% means no effect; nearly all actives have a fitted effect of over 35% in size
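Stably transfected U87-MG human glioma cells carrying a GRP78-based luminescent sensor were seeded at 1000 cells/well, pin-dosed with compounds and incubated 16 h. Luciferase reagent was then added, and end-point luminescence was read after 10 min at room temperature.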
TRHR enhancer = allosterically enhances the human TRH receptor. P34981. TRHR cells, fluo-8 calcium fluorescence, EC20 TRH enhancement. enhancement, % at 2 µM. actives 0.66% (n = 360,000); in the data active = enhancement above about 30%; note: 0% is about no effect
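TRHR-expressing cells loaded with fluo-8 calcium dye were read kinetically (ex 480/em 530) during compound addition, then stimulated with an EC20 of TRH (10 nM final). Enhancement of the Gq-mediated intracellular calcium response was scored.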
D1 ag = agonists of human D1 dopamine receptor; P21728; HEK293 T-REx D1 cells, calcium flux, agonist mode; activation, % at 2 µM; actives 1% (n = 360,000); AID 504660; note: 0% is about no effect
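Tetracycline-induced HEK293 TREx D1 cells, force-coupled to calcium signalling, were dye-loaded with a no-wash calcium kit. Compound was pin-added after a 10 s baseline. Fluorescence was read kinetically at 1 cycle/s for 180 s, with calcium rises flagged as agonism.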
TRHR agonist = activates the human TRH receptor; P34981; TRHR cells, calcium flux fluo-8, FDSS agonist mode; activation, % at 2 µM; actives 0.18% (n = 360,000); AID 493084; note: 0% is about no effect
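In this calcium-flux screen, cells bearing human TRHR are dye-loaded with fluo-8, baselined for 10 cycles, then exposed to library compounds; positive kinetic calcium responses during the agonist phase mark hits, with TRH as control.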
D1 antag = human D1 dopamine receptor antagonism; P21728; HEK293 TREx D1 cells, calcium flux, dopamine EC80; hits give low values; activity change, negative = inhibition, % at 10 µM; actives 3.2% (n = 360,000); AID 504652; in the data active = activity change below about -30%; note: % is set by controls: 0 for no effect and ±100 for the full control effect
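Using tetracycline-induced force-coupled D1 Hek293 cells and a calcium dye, signals were followed for 180 s after compound, then for 180 s after EC80 dopamine, to detect inhibitors.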
* = called active by the depositor; x = no result given. Cut-off read from the data, not from the text of the source, unless noted: active = activation above about 30%; inactive = the rest.

SMILES	D1 PAM	GRP78 ERSR act	TRHR enhancer	D1 ag	TRHR agonist	D1 antag
OC(c1cc(-c2ccc(C(F)(F)F)cc2)nc(C(F)(F)F)c1)C1CCCCN1 (configuration not stated)	13	-13%	6	158*	19	-11
CCCNC(=O)c1cc(Cl)c(NC(=O)C2=C(C)OCCS2)cc1OC	-4	2%	-9	4	0	4
Cc1ccc(C2CCN(C(=O)Nc3ccc(Cl)c(Cl)c3)C2)cc1 (configuration not stated)	-8	0%	-4	8	0	-45*
C=Cc1ccc(Cn2c(=O)n(CC3CCC(C(=O)NC(C)C)CC3)c(=O)c3sccc32)cc1 (configuration not stated)	-3	-4%	-8	0	0	1
CC(=O)c1c(C)oc2ccc(N(C(=O)c3ccncc3)S(=O)(=O)c3ccccc3)cc12	-4	17%	-7	1	-1	-6
Cc1ccc(C(=O)CC2(O)C(=O)N(Cc3ccccc3Cl)c3ccccc32)o1 (configuration not stated)	11	-5%	0	-1	0	-31*
COc1ccc(CCNCC(O)COc2cccc(Br)c2)cc1 (configuration not stated)	5	-10%	0	30*	4	-1
O=C(CSc1nnc(Nc2ccccc2F)s1)c1cc2ccccc2o1	-7	7%	-1	-1	0	3
COc1ccc(-c2nc3c4ccccc4ccn3c2CN2CCCCC2)cc1	-1	1%	1	3	0	-7
Cc1cc(Nc2cccc(Cl)c2)c2ccccc2n1	-10	-5%	-2	17	-1	-65*
O=C(NCCc1ccccc1)c1ccc(CSc2nc3ccncc3n2Cc2cccc(F)c2)cc1	7	-1%	8	59*	-2	-35*
O=S(=O)(Nc1ccc(Br)cc1)c1cccc(NC(=S)NCCN2CCOCC2)c1	-5	-1%	-2	52*	1	3
CCn1c(SCC(=O)Nc2ccc(OC)c(OC)c2)nnc1-c1cnccn1	0	-8%	-1	2	0	7
CCc1nnc(SCC(=O)Nc2ccccc2Cl)nc1CC	5	-3%	-2	4	-1	-6
Cc1ccc(C(=O)N(CCC2=CCCCC2)c2c(N)n(Cc3ccccc3)c(=O)[nH]c2=O)o1	2	-3%	-3	1	0	-18
COc1ccc(C2C(C(=O)N3CCN(c4ccccc4)CC3)c3ccccc3C(=O)N2C)cc1 (configuration not stated)	-7	-5%	-7	-2	0	-41*
CCc1ccc(N(C(=O)c2csnn2)C(C(=O)NC(C)(C)CC)c2ccccn2)cc1 (configuration not stated)	-5	-2%	-8	1	-1	-66*
CCOC(=O)CN=C1CC(C)(C)CC2=C1Sc1ncnc(N(C)C)c1N2	-16	-2%	7	7	0	-42*
COC(=O)c1ccc(S(=O)(=O)N(Cc2ccccc2)Cc2ccccc2)n1C	-4	-3%	5	11	-1	-40*
N#C/C(=C\c1cc(Br)c(O)c(Br)c1)c1nc2ccccc2c(=O)[nH]1	12	-6%	20	171*	78*	13
CCc1ccc(CN(Cc2ccco2)C(=O)c2cc(-c3ccc(Cl)cc3)on2)cc1	0	-3%	-1	22	4	-2
Cc1cc(=O)n2nc(N3CCCC(C(=O)NCCc4ccc(Cl)cc4)C3)sc2n1 (configuration not stated)	0	-4%	-2	0	-1	-35*
Cc1cccc(/C=N/N(CCO)C2=NS(=O)(=O)c3ccccc32)c1	-6	-2%	6	2	-1	-34*
Cc1csc(NC(=O)c2cc3c(s2)CCCC3)n1	-12	-8%	2	11	-1	-44*
CC(=O)Nc1cccc(C(=O)OCC(=O)NC(=O)NC2CCCC2)c1	x	2%	x	x	x	x
SMILES	D1 PAM	GRP78 ERSR act	TRHR enhancer	D1 ag	TRHR agonist	D1 antag
O=C(CS(=O)(=O)c1nc(-c2ccc(Cl)cc2)cn1-c1ccccc1)Nc1ccc(F)cc1F	2	0%	15	4	0	-17
COc1ccc(S(=O)(=O)Nc2ccc3cn[nH]c3c2)cc1C	-1	0%	39*	4	0	3
Cc1ccccc1NCc1ccc([N+](=O)[O-])s1	-9	4%	-6	-3	-1	-32*
O=c1oc2c(CN3CCCCC3)c(O)ccc2cc1-c1nc2ccccc2[nH]1	-2	-5%	40*	136*	261*	-18
CC(Sc1nnc(-c2ccco2)n1C)C(=O)NC1CCCC1 (configuration not stated)	-2	-2%	2	1	1	-6
CCOc1cc(C2C3=C(CC(C)(C)CC3=O)OC3=C2C(=O)CC(C)(C)C3)cc([N+](=O)[O-])c1O	0	-1%	-1	-1	0	-16
COc1ccccc1CN(C)S(=O)(=O)c1cccs1	-6	8%	0	0	0	-8
CCOc1ccc(OCC)c(Nc2nc3ccc(Cl)cc3n3cnnc23)c1	0	x	-3	1	0	-36*
Cc1ccc(NC(=O)CCOc2ccccc2)c(C)c1	0	-5%	-6	1	-1	2
C=CCNC(=O)c1cc(C(=O)C(C)c2ncc(C(F)(F)F)cc2Cl)c[nH]1 (configuration not stated)	3	-3%	6	36*	-1	-2
CCCCNC(=S)NCC(c1ccccc1)c1c[nH]c2ccccc12 (configuration not stated)	0	-5%	12	2	1	-9
CC1=CC(C)(C)N2C(=O)C3(C(C#N)=C(N)Oc4cc(O)ccc43)c3cccc1c32 (configuration not stated)	-1	2%	32*	0	0	-2
O=C(NC1CCCC1)c1cc(-c2ccc(Cl)c(Cl)c2)on1	0	8%	5	1	-2	-10
Cc1ccc(NC(=O)Cc2coc3ccc(C(C)C)cc23)cc1Cl	0	-5%	3	38*	-1	-2
COc1cc(Nc2cc(C)nc3ncnn23)cc(OC)c1	4	1%	4	-2	-1	-5
CCOc1ccccc1NC(=O)CN1C(=O)C2(SCC(=O)N2c2cccc(F)c2)c2ccccc21 (configuration not stated)	5	-3%	-11	5	1	5
O=C1C2CCCN2C(c2cccc(Br)c2)N1c1ccc(F)cc1 (configuration not stated)	-3	-2%	-12	0	0	-20
Cc1ccc(/C=c2\sc3nc(-c4ccccc4Br)nn3c2=O)o1	1	3%	-2	2	2	-8
COc1ccc(C(=O)N2CCCC(c3cc(C(=O)NCc4cccnc4)no3)C2)cc1 (configuration not stated)	x	-3%	x	x	x	x
Cc1cccc(C)c1NC(=O)c1cc(S(=O)(=O)N2CCOCC2)cn1C	-5	0%	0	3	0	-1
